NS1 inh: inhibitors of influenza NS1 protein function; Potency, µM (titrated, usually from 46.1 µM), without a hit: top-dose activity, positive = more growth; 270,000 tested, 0.4% active; AID 2326; calls by dose curve; also: potency is read from the fitted curve at half-maximal effect; actives are rising curves; nearly all actives have a fitted effect of over 50% in size
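OD600 was taken as the measure of yeast growth restored by compound in an NS1-expressing S. cerevisiae strain. Cells had been washed out of glucose medium and diluted 1:100 into galactose -URA medium, pH 6.0.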
TbPYK inhibitor: T. brucei pyruvate kinase inhibition. Q57TT1. Potency, µM (titrated, usually from 76.8 µM), without a hit: at the highest dose activity, negative = inhibition, usual class: inhibitors. TbPYK enzyme, Kinase-Glo Plus ATP luminescence, 45 min. 410,000 tested, 0.12% active; also: potency is read from the fitted curve at half-maximal effect; % is scaled to controls: 0 for no effect and ±100 for the full control effect; nearly all actives have a fitted effect of over 50% in size
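Screened from lowest to highest concentration, compounds were pinned into TbPYK/substrate mixtures, and ADP (130 uM final) was added. Plates sat at room temperature for 45 min prior to Kinase-Glo Plus detection by luminescence.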
SARS PLpro yeast: inhibitors of SARS-CoV papain-like protease in yeast. S. cerevisiae expressing SARS-CoV PLpro, growth rescue. Potency, µM (top dose mostly 32.9 µM), for the others: at the highest dose activity, positive = growth rescue, actives largely listed as activators. 330,000 tested, 0.19% active. AID 485353; calls by dose curve; also: potency is read from the fitted curve at half-maximal effect; 0% is about no effect; nearly all actives have a fitted effect of over 55% in size
Shiga inhibitor: blocks Shiga toxin action in Vero cells. Vero cells, Shiga toxin protein synthesis inhibition reporter. inhibition, % at 38.7 µM. 290,000 tested, 9.2% active. AID 2315; in the data active = inhibition mostly above about 28%, no sharp cut-off; inactive = mostly below about 43%; also: 0% is about no effect
CHX counter: counter-screen hit for Shiga toxin inhibitors, cycloheximide; cell reporter, cycloheximide protein synthesis inhibition counterscreen; max response, %; 300,000 tested, 12% active; AID 2314; in the data active = max response mostly above about 13%, no sharp cut-off; inactive = mostly below about 14%; also: read at 38.3 µM for the half of the compounds with a filed dose; 0% is about no effect
LmPK inhibitor: LmPK (Leishmania mexicana) enzyme inhibition; Potency, µM (doses to about 57.5 µM), for inactives: at the highest dose activity change, negative = inhibition, actives largely listed as inhibitors; 290,000 tested, 0.37% active; Q27686; purified LmPK, Kinase-Glo ATP luminescence, 1 h; AID 1721; also: potency is read from the fitted curve at half-maximal effect; % is scaled to controls: 0 for no effect and ±100 for the full control effect
Target sequence (Q27686 whole entry, looked up): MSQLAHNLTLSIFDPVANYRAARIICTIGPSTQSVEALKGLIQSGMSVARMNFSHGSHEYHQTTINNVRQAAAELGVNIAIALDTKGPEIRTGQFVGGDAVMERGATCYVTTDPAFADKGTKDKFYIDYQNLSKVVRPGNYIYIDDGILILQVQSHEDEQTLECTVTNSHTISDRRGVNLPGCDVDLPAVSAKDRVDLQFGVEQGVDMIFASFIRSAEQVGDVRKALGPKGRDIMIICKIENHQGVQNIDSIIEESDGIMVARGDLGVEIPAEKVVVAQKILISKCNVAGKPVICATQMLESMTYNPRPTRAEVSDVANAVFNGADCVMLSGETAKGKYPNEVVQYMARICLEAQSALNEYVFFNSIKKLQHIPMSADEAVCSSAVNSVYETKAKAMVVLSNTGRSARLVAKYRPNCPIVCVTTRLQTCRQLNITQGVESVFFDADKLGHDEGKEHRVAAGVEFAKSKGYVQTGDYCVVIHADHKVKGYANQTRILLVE
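Pyruvate kinase activity monitored as ATP production (luciferase luminescence). Conditions: 0.1 nM enzyme, 0.5 mM PEP, 0.1 mM ADP, 1 h, RT; normalized against uninhibited and no-enzyme wells.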
* = called active by the depositor; ? = inconclusive; . = not tested or not shown; + = active, no number; [ ] = another dose, or the depositor's remark. This is one part of a sample in which hits are shown more often than they occur. Unless noted, calls follow the shape of the dose curve; as a rule, active = well fitted curve in the direction sought with a large enough effect; inconclusive = small, poorly fitted or top-dose-only effect, or another doubt; inactive = no such curve, though single readings can be large; an effect the other way counts as inactive or inconclusive.

SMILES	NS1 inh	TbPYK inhibitor	SARS PLpro yeast	Shiga inhibitor	CHX counter	LmPK inhibitor
CCCc1c(C(=O)N/N=C/C(C)=C/c2ccco2)nnn1-c1nonc1N	18.1%	1.1%	-2.7%	-2.5	2.1	-3.9%
CCOC(=O)C1=C(O)C(=O)N(c2ccc(S(N)(=O)=O)cc2)C1c1ccc(Cl)cc1 (configuration not stated)	-32.4%	-0.8%	-0.6%	13.5	3.6	5.6%
Cc1ccc(O)c(N=Cc2ccc(C)s2)c1	-14.2%	-0.3%	-40.1%	52.2*	37.4*	-3.6%
O=C(Nc1ccccc1Cl)Nc1ccnn1C1CCN(C(=O)C2CCOC2)CC1 (configuration not stated)	.	-4.3%	.	.	.	.
CC[C@H]1c2[nH]c3ccc(C(C)C)cc3c2[C@@H]2CCN3C(=O)CCC[C@H]1[C@H]23	.	3.1%	.	.	.	.
C/C(Cn1cnc([N+](=O)[O-])n1)=N/NC(=O)COc1ccccc1Cl	10.2%	-1.6%	3.3%	9.4	7.3	1.8%
O=c1oc(Nc2ccccc2Cl)nc2ccccc12	1.1%	-3.3%	0.6%	31.1	23.0*	-0.9%
O=C(On1c(-c2ccccc2)nc2ccccc2c1=O)c1ccco1	-170.6%	-0.9%	.	-4.0	7.1	0.3%
CS(=O)(=O)c1ccc(Cl)c(NC(=O)COC(=O)Cc2c[nH]c3ccccc23)c1	.	4.0%	0.8%	.	.	.
COc1cc(/C=C2\N=C(c3ccccc3)OC2=O)ccc1OC(C)=O	7.9%	-5.8%	4.9%	-14.0	7.5*	3.1%
COc1ccccc1OCC(=O)NCC1(N2CCOCC2)CCCCC1	.	0.5%	.	.	.	.
NS(=O)(=O)c1ccc(CNC(=O)CNC(=O)c2ccc(F)cc2)cc1	-0.4%	-2.8%	-1.1%	67.8*	14.9*	-4.9%
O=C(O)CC(O)CC(O)/C=C/c1c(C2CC2)nc2ccccc2c1-c1ccc(F)cc1 (configuration not stated)	.	2.6%	.	.	.	.
COc1cccc(/C=C2\Oc3ccc(O)cc3C2=O)c1O	-30.8%	-15.6%	-0.2%	-6.4	-5.2	0.1%
CC1(C)CC(=O)c2c(nn(-c3ccccc3)c2-c2ccncc2)C1	-3.5%	7.4%	2.0%	-7.4	-3.6	-0.5%
COc1ccc(C(=O)CCN2CCCCCC2)cc1	1.3%	0.4%	-23.7%	14.5	10.5	2.2%
O=C(CN1C(=O)S/C(=C\c2ccccc2)C1=O)NCCCn1ccnc1	-3.1%	-11.4%	2.1%	-4.9	-10.8	-10.8%
COc1ccc(NC(=O)c2cccc(OC(F)F)c2)cc1Cl	-5.8%	-12.8%	-18.1%	130.9*	39.3*	-5.2%
CCn1c(SCC(=O)c2ccccc2)nc2sc3c(c2c1=O)CCN(C)C3	5.9%	0.1%	0.8%	69.9*	12.0*	-1.4%
CC(=O)c1ccc(OCC(=O)Nc2ccc3c(c2)CCC3)cc1	.	2.0%	-1.3%	18.3	19.7*	2.6%
CNS(=O)(=O)c1cn(CC(=O)N2CCN(c3cccc(C)c3C)CC2)cc1S(=O)(=O)NC	.	6.2%[15.4 µM]	.	.	.	.
N#Cc1ccsc1NC(=O)CSc1ncnc2ccccc12	19.0%	-9.4%	1.8%	12.2	14.7*	8.8%
Clc1ccc2c(c1)-n1cc(-c3ccccc3)nc1CO2	.	-9.2%	.	.	.	.
CCN(C(=O)CCS(=O)(=O)c1cc2c(cc1C)NC(=O)CO2)c1cccc(C)c1	.	-11.0%	.	.	.	.
CN(C)/C=C1\C(=O)Oc2ccccc2C1=O	.	0.8%	.	.	.	.
SMILES	NS1 inh	TbPYK inhibitor	SARS PLpro yeast	Shiga inhibitor	CHX counter	LmPK inhibitor
Cc1onc(-c2c(F)cccc2Cl)c1C(=O)OCC(=O)N(C)c1ccccc1	.	11.0%	.	.	.	.
O=C(CC1CCCC1)Nc1ccc2c(c1)CCC2	-7.1%	2.6%	2.1%	50.8*	29.1*	-0.3%
O=C(COc1ccc2ccccc2c1)NC1CC(=O)N(c2cccc(F)c2)C1 (configuration not stated)	.	2.4%	.	.	.	.
CCOc1ccc(NC(=O)Nc2ccc3c(c2)CCC3)cc1	3.2%	-0.4%	2.1%	-6.3	2.8	0.7%
O=c1c2ccccc2nc2ccc(NCc3cccs3)nn12	.	-5.0%	10.6%	59.3*	53.6*	-0.6%
CCOc1ccc(CCNCc2c(C(=O)O)n(Cc3ccc(C)cc3)c3cc(OC)ccc23)cc1	.	0.0%	.	.	.	.
CN1c2ccsc2C(O)=C(C(=S)Nc2ccc(F)c(Cl)c2)S1(=O)=O	-99.0%	-30.0%	-26.8%	50.6	15.4*	-0.6%
COc1ccc(NC(=O)C2=CC(c3ccco3)=NS(=O)(=O)N2C)cc1	23.4%	-6.1%	-1.4%	25.5	16.7*	2.7%
COc1ccc(Cc2n[nH]c(=S)n2NC(=O)Nc2ccc(Cl)c(Cl)c2)cc1	-106.9%	-15.4%	-2.4%	23.3	8.0	-3.9%
O=C(Cc1cccs1)N/N=C/c1ccccn1	-3.2%	-1.1%	-0.3%	39.1*	27.1*	-0.2%
COc1ccc(-c2cc(-c3n[nH]c(=S)n3-c3ccccc3OC)[nH]n2)cc1	-18.1%	-28.1%	8.8%	6.0	1.9	11.2µM*
CC(=NNC(=S)Nc1ccccc1)c1ccccn1	.	6.2%	.	.	.	.
CN1CCCC[C@@H]1CCN1CCCCC1	-1.4%	.	.	.	.	.
CN(CC(=O)NCc1ccccc1Cl)S(=O)(=O)c1cccs1	15.9%	-2.6%	1.0%	30.2	14.8*	0.3%
S=C(NNC(=S)Nc1ccccc1)Nc1ccccc1	-39.9%	-15.7%	0.2%	56.1*	41.5*	-5.0%
COC(=O)c1ccc(OCC2c3cc(OC)c(OC)cc3CCN2C(=O)c2ccccc2C)cc1 (configuration not stated)	.	-3.2%	.	.	.	.
Cc1ccc(-c2csc(NC(=O)/C=C/c3cccs3)n2)cc1C	-2.5%	-3.4%	-8.1%	-1.7	-5.2	2.5%
COc1ccc(Nc2ccnc(Nc3ccc(OC)cc3)n2)cc1	5.8%	-3.8%	-2.8%	72.0*	36.5*	-0.1%
CCN1/C(=C2\OC(=S)N(C)C2=O)Sc2ccccc21	5.9%	0.7%	9.5%	40.0*	13.9*	1.1%
O=C(c1cc2cc(C(F)(F)F)ccc2s1)N1CCOCC1	.	0.8%	-3.0%	83.7*	35.8*	-8.5%
Cc1cccc(/C=N/NC(=O)c2ccc(NC(=O)c3ccc(Cl)cc3)cc2)n1	-1.5%	4.5%	10.8%	4.6	10.9*	1.1%
CCOc1ccc(C(c2c(O)cc(C)n(CCOC)c2=O)N2CCN(c3ccc(F)cc3)CC2)cc1 (configuration not stated)	.	-7.9%	.	.	.	.
CN(C)/C=C1\Cc2ccccc2C1=O	-0.2%	-5.5%	-2.2%	112.9*	45.7*	-3.9%
O=C(N/N=C/c1ccc(COc2ccc(Br)cc2)o1)c1ccco1	4.9%	3.4%	-9.3%	+	21.8	4.6%
Cc1ccc(NC(=O)C(CC(C)C)N2Cc3ccccc3C2=O)cc1F (configuration not stated)	.	-4.2%	.	.	.	.
Cc1cc(OCc2cc(C(=O)NCc3csc(C(C)C)n3)no2)cc(C)c1Cl	-11.2%	-3.2%	0.7%	7.3	20.0*	11.1%
O=C(Nc1cc2c(oc1=O)CCCC2=O)c1ccccc1	-5.7%	1.2%	-10.3%	17.2*	33.2*	-2.8%
O=C(Nc1ccc(OC(F)(F)F)cc1)c1noc2c1CCCC2	.	-5.7%	.	.	.	.
CCc1ccc(-c2csc(NC(=O)Oc3ccccc3)n2)cc1	0.2%	-8.9%	-66.3%	192.6*	24.8*	1.3%
